Compound activity from PubChem.
Most compounds without a hit are left out; they make up all but 19% or so of the library.
HT1080 IDH1KD tx = qHTS for induction of synthetic lethality in tumor cells producing 2HG: qHTS for the HT-1080-IDH1KD cell line | 360,000 tested, 2% active | HT-1080 IDH1 knockdown viability, ATP luminescence, 48 h | Potency, µM (titrated, usually from 46.1 µM), most hits filed as cytotoxic
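Using the IDH1-knockdown HT-1080 line run in the same batch and compound series as the NT line, viability after 48 h at 37 °C was determined by CellTiter-Glo luminescence and expressed as % activity.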
HT1080NT lethal = qHTS for induction of synthetic lethality in tumor cells producing 2HG: qHTS for the HT-1080-NT fibrosarcoma cell line; AID 686970, 2013; Potency, µM (doses to about 46.1 µM), most hits filed as cytotoxic; HT-1080-NT fibrosarcoma viability, CellTiter-Glo ATP luminescence, 48 h; 360,000 tested, 1.6% active;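 further: NT is the 2HG producing partner of a matched IDH1 knockdown line; nearly all actives have a fitted effect of over 55% in size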
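Luminescent CellTiter-Glo readout after 48 hours of compound exposure at 37 degrees C defined viability of HT-1080-NT cells. Activity was normalized to DMSO wells and cell-free media wells; concentration-response curves were fitted and assigned curve classes.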
KB-V1 MDR tox = qHTS assay for MDR1-selective chemotherapeutics: Primary screen using the drug-selected MDR subline cells KB-V1; KB-V1 MDR cells viability, CellTiter-Glo, 72 h; Potency, µM (titrated, usually from 46.1 µM), actives largely listed as cytotoxic; 400,000 tested, 3.4% active; further: nearly all actives have a fitted effect of over 60% in size
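Cells of the MDR subline KB-V1 are plated, dosed with compound at multiple concentrations, and incubated 72 h at 37 degrees C; CellTiter-Glo is then added and luminescence read after 10 min.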
TDP1 cell CPT = qHTS for Inhibitors of human tyrosyl-DNA phosphodiesterase 1 (TDP1): qHTS in cells in presence of CPT | chicken DT40 Tdp1-/-;hTDP1 cells + 20 nM CPT, ATP luminescence, 48 h | Potency, µM (titrated, usually from 46.2 µM), usual class: inhibitors | 420,000 tested, 12% active | AID 686979, 2013; further: nearly all actives have a fitted effect of over 55% in size
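Cell growth measured by CellTiter-Glo luminescence after a minimum 48 h, 37 C compound exposure with 20 nM CPT in Tdp1-knockout DT40 cells stably expressing hTDP1, seeded 400/well; qHTS titration format.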
KB-3-1 cytotox = qHTS assay for MDR1-selective chemotherapeutics: Primary screen using the parental adenocarcinoma cell KB-3-1 | KB-3-1 viability, CellTiter-Glo ATP luminescence, 72 h | Potency, µM (doses to about 46.1 µM), usual class: cytotoxic | 400,000 tested, 1.4% active | AID 1347075, 2019; further: nearly all actives have a fitted effect of over 60% in size
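Luminescent ATP read-out (CellTiter-Glo) measures survival of drug-naive KB-3-1 cells after 72 h compound exposure at 37 °C. Titration series was screened from lowest to highest concentration, with DMSO vehicle plates as background controls.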
DT40 TDP1 no CPT = qHTS for Inhibitors of human tyrosyl-DNA phosphodiesterase 1 (TDP1): qHTS in cells in absence of CPT | DT40 Tdp1-/- hTDP1 cells, no CPT, ATP luminescence, 48 h | Potency, µM (series often up to 46.2 µM), hits mostly inhibitors | 420,000 tested, 15% active; further: nearly all actives have a fitted effect of over 55% in size
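Cells were dispensed at 400 per well, compounds added by pin tool, plates incubated ≥48 hr at 37 °C, then CellTiter-Glo added for 30 min at room temperature before luminescence reading. Line: DT40 Tdp1-/- complemented with hTDP1; camptothecin omitted.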
A number is an active result; [ ] = another dose, or the depositor's remark. The call rests on the fitted dose curve; in most records, active means well fitted curve in the direction sought with a large enough effect; inconclusive means small, poorly fitted or top-dose-only effect, or another doubt; inactive means no such curve, though single readings can be large; an effect the other way counts as inactive or inconclusive.

CC(/C=C/C=C(\C)C(=O)O[C@@H]1O[C@H](CO[C@@H]2O[C@H](CO)[C@@H](O)[C@H](O)[C@H]2O)[C@@H](O)[C@H](O)[C@H]1O)=C\C=C\C=C(C)\C=C\C=C(/C)C(=O)O[C@@H]1O[C@H](CO[C@@H]2O[C@H](CO)[C@@H](O)[C@H](O)[C@H]2O)[C@@H](O)[C@H](O)[C@H]1O was read as TDP1 cell CPT inactive and DT40 TDP1 no CPT inactive.
For CCCCCc1cc(=O)oc2c(C(CCN3CCN(c4ccccc4)CC3)c3ccc4c(c3)OCO4)c(OC)cc(OC)c12 (stereo unspecified) the results were HT1080 IDH1KD tx inactive, HT1080NT lethal inactive, KB-V1 MDR tox inactive, TDP1 cell CPT 25.9µM, KB-3-1 cytotox inactive and DT40 TDP1 no CPT 16.4µM.
For Cc1cc(NC2=CC(=O)C(=O)c3ccccc32)no1 the results were HT1080 IDH1KD tx inconclusive, HT1080NT lethal inconclusive, KB-V1 MDR tox 18µM, TDP1 cell CPT 6.5µM, KB-3-1 cytotox inconclusive and DT40 TDP1 no CPT 12µM.
Screening Nc1[nH]c(=O)nc(Nc2ccccc2)c1N=O returned HT1080 IDH1KD tx inactive, HT1080NT lethal inactive, KB-V1 MDR tox inactive, TDP1 cell CPT inconclusive, KB-3-1 cytotox inactive and DT40 TDP1 no CPT inactive.
`CSc1cccc(NC(=O)Cn2c3ncccc3c(=O)n2-c2ccc(C)cc2)c1` gave KB-V1 MDR tox inactive, TDP1 cell CPT inconclusive, KB-3-1 cytotox inactive and DT40 TDP1 no CPT 16µM.
For O=C(CSc1ccc(-c2ccc(F)cc2)nn1)N1CCCc2ccccc21 the results were HT1080 IDH1KD tx inactive, HT1080NT lethal inactive, KB-V1 MDR tox inconclusive, TDP1 cell CPT 16µM, KB-3-1 cytotox inactive and DT40 TDP1 no CPT inconclusive.
CC(C)(C)c1cc(NC(=O)CCSc2nnc3ccccn23)cc(C(C)(C)C)c1 was read as HT1080 IDH1KD tx inconclusive, HT1080NT lethal inactive, KB-V1 MDR tox 3.7µM, TDP1 cell CPT inactive, KB-3-1 cytotox inactive and DT40 TDP1 no CPT inactive.
For OC[C@@H]1CN(Cc2ccc(-c3ccccc3)cc2)C[C@H](n2cnc3c(NCc4ccc(F)cc4)ncnc32)O1 the results were HT1080 IDH1KD tx inconclusive, HT1080NT lethal 18.4µM, KB-V1 MDR tox inconclusive, TDP1 cell CPT 4.11µM, KB-3-1 cytotox inconclusive and DT40 TDP1 no CPT 3.66µM.
`Cc1ccc(N2C(=O)C3C4C=CC(CNC(=S)Nc5ccc(Cl)cc5)(O4)C3C2=O)cc1` (stereo unspecified) gave HT1080 IDH1KD tx inactive, HT1080NT lethal inactive, KB-V1 MDR tox 8.2µM, TDP1 cell CPT inconclusive, KB-3-1 cytotox inconclusive and DT40 TDP1 no CPT 23.1µM.
C[C@H]1CCCCO[C@H](CN(C)S(=O)(=O)c2cn(C)cn2)[C@@H](C)CN([C@@H](C)CO)C(=O)c2cc(NS(=O)(=O)c3ccccc3)ccc2O1 was read as HT1080 IDH1KD tx inactive, HT1080NT lethal inactive, KB-V1 MDR tox inconclusive, TDP1 cell CPT inactive, KB-3-1 cytotox inactive and DT40 TDP1 no CPT inactive.
`CCOC(=O)c1cccc(NC(=O)CCc2c(C)nc3c4cccnc4nn3c2C)c1` gave KB-V1 MDR tox inconclusive, TDP1 cell CPT inconclusive, KB-3-1 cytotox inactive and DT40 TDP1 no CPT inactive.
Screening Cc1ccccc1NS(=O)(=O)c1ccc(OCC(=O)NCc2ccccn2)cc1 returned HT1080 IDH1KD tx inactive, HT1080NT lethal inactive, KB-V1 MDR tox inactive, TDP1 cell CPT inactive, KB-3-1 cytotox inactive and DT40 TDP1 no CPT inactive.
For C=C1CCC[C@]2(C)C[C@H]3OC(=O)C(CN4CCOCC4)[C@H]3C[C@@H]12 (stereo partly specified) the results were HT1080 IDH1KD tx inactive, HT1080NT lethal inactive, KB-V1 MDR tox inactive, TDP1 cell CPT inconclusive, KB-3-1 cytotox inactive and DT40 TDP1 no CPT inconclusive.
CCN(CC)C(=O)CSc1nc2cc(OC)c(OC)cc2c(=O)n1Cc1ccc(Cl)cc1 was read as HT1080 IDH1KD tx inactive, HT1080NT lethal inactive, KB-V1 MDR tox inconclusive, TDP1 cell CPT inconclusive, KB-3-1 cytotox inactive and DT40 TDP1 no CPT 18µM.
Screening CCOC(=O)C1CCCCN1C(=O)c1cnn(-c2nccc(-c3cc(C)sc3C)n2)c1C1CC1 (stereo unspecified) returned TDP1 cell CPT inactive[9.04 µM] and DT40 TDP1 no CPT inconclusive.
CC(=O)NC(c1ccc(F)c(F)c1)c1nc(-c2ccncc2)cs1 (stereo unspecified) was read as HT1080 IDH1KD tx inactive, HT1080NT lethal inactive, KB-V1 MDR tox inactive, TDP1 cell CPT 18.4µM, KB-3-1 cytotox inactive and DT40 TDP1 no CPT 14.6µM.
